Rows were chosen to be rich in hits. Some 7.6% of all compounds tested hit in one or more screens of this group.
KB-V1 MDR tox = kills drug-selected multidrug resistant KB-V1 cells | KB-V1 MDR cells viability, CellTiter-Glo, 72 h | 3.4% of 400,000 active | Potency, µM (doses to about 46.1 µM), hits mostly cytotoxic; further: potency means the concentration at half of the fitted maximal effect; on the % scale 0 is the no-effect control and ±100 the full control effect; nearly all actives have a fitted effect of over 60% in size
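Cells of the MDR subline KB-V1 are plated, dosed with compound at multiple concentrations, and incubated 72 h at 37 degrees C; CellTiter-Glo is then added and luminescence read after 10 min.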
KCNH2 WT inh = blocks the wildtype human KCNH2 potassium channel; Q12809; U2OS, BacMam KCNH2, thallium flux FluxOr; hits give low values; activity change, % at 1.84 µM; 0.37% of 340,000 active;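 active means maximum activity change below -70%; inconclusive means maximum activity change between -70% and -50%; inactive means maximum activity change above -50%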; further: on the % scale 0 is the no-effect control and ±100 the full control effect
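U2OS cells were transduced with wild-type KCNH2 virus (2.03 x 10^8 / mL) for 4 h at room temperature, then cultured overnight at 37 C. Thallium flux was read with FluxOr dye. Rate constants were normalized to DMSO controls.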
KCNH2 3.1 block = KCNH2 3.1 (human) potassium channel inhibition | U2OS KCNH2 3.1, thallium flux FluxOr; hits give low values | activity change, % (tested at about 1.8 µM) | 0.95% of 340,000 active;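 active means maximum activity change below -70%; inconclusive means maximum activity change from -70% to -50%; inactive means maximum activity change above -50%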;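 further: thallium influx rate constant from kinetic fluorescence after stimulation buffer; on the % scale 0 is the no-effect control and ±100 the full control effect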
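Thallium flux via FluxOr fluorescence (Red40 quencher, 45 min loading) in U2OS cells virally expressing the KCNH2 3.1 isoform (1.77 x 10^8 /mL virus, overnight at 37 C). Rate constants from 2-min kinetic reads post-stimulation, normalised to positive and negative controls.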
MCF10A rereplic = induces DNA re-replication in MCF 10a normal breast cells | MCF 10A DNA re-replication, Hoechst nuclear intensity, 48 h | Potency, µM (doses to about 46.1 µM), for inactives: top-dose activity, positive = re-replication, hits mostly activators | 2.9% of 350,000 active; further: potency means the concentration at half of the fitted maximal effect; % of control where 0% means no effect; nearly all actives have a fitted effect of over 50% in size
SW480 rereplic = induces DNA re-replication in SW480 colon adenocarcinoma cells; SW480 DNA re-replication, Hoechst DNA content imaging, 48 h; Potency, µM (series often up to 46.1 µM), for the others: top-dose re-replication activation, hits mostly activators; 1.8% of 340,000 active; further: potency means the concentration at half of the fitted maximal effect; % of control where 0% means no effect; nearly all actives have a fitted effect of over 55% in size
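Treated cells incubate 48 hr (37 C, 5% CO2), are stained 40 min with Hoechst, and nuclear fluorescence is enumerated; a rise in nuclei with high DNA signal marks re-replication.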
KB-3-1 cytotox = kills parental KB-3-1 adenocarcinoma cells; 1.4% of 400,000 active; KB-3-1 viability, CellTiter-Glo ATP luminescence, 72 h; Potency, µM (highest dose often 46.1 µM), hits mostly cytotoxic; AID 1347075; further: potency means the concentration at half of the fitted maximal effect; on the % scale 0 is the no-effect control and ±100 the full control effect; nearly all actives have a fitted effect of over 60% in size
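Here the drug-naive KB-3-1 line serves as comparator for MDR sub-line selectivity; cells received compound titrations, 72 h at 37 °C, then CellTiter-Glo readout.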
Active calls of the source: *; [ ] = dose if it differs, or a comment. Unless noted, the call rests on the fitted dose curve; in most records, active means well fitted curve in the direction sought with a large enough effect; inconclusive means small, poorly fitted or top-dose-only effect, or another doubt; inactive means no such curve, though single readings can be large; an effect the other way counts as inactive or inconclusive.

How did Cc1cccc(NC(=O)CN2C(=O)C(C)Oc3ccccc32)n1 (configuration not stated) do in these assays?
KB-V1 MDR tox: inactive; KCNH2 WT inh: -16.9; KCNH2 3.1 block: 8.2; MCF10A rereplic: -8.1%; SW480 rereplic: -35.2%; KB-3-1 cytotox: inactive

Results for COc1ccc(/C=N\NC(=O)c2ccccc2OC)cc1COc1c(F)c(F)c(F)c(F)c1F ?
KB-V1 MDR tox: inconclusive; KCNH2 WT inh: 7.5; KCNH2 3.1 block: -2.6; MCF10A rereplic: 8.2%; SW480 rereplic: 0.3%; KB-3-1 cytotox: inactive

Results for CCCN1C/C(=C/c2ccc3c(c2)OCO3)C(=O)/C(=C/c2ccc3c(c2)OCO3)C1 ?
KB-V1 MDR tox: inconclusive; KCNH2 WT inh: -3.7; KCNH2 3.1 block: -36.2; MCF10A rereplic: inconclusive; SW480 rereplic: 4.61µM*; KB-3-1 cytotox: 23.1µM*

What do the screens show for `C=CCN(c1ccccc1)S(=O)(=O)c1cccc(C(=O)NCc2ccco2)c1`?
KB-V1 MDR tox: 18.4µM*; KCNH2 WT inh: -241.4*; KCNH2 3.1 block: -172.5*; MCF10A rereplic: 1.5%; SW480 rereplic: 1.7%; KB-3-1 cytotox: inactive

Results for CCC(C)(C)n1nnnc1CN1CCC(NC(=O)c2ccccc2C)CC1 ?
KB-V1 MDR tox: inactive; KCNH2 WT inh: -8.6; KCNH2 3.1 block: 12.9; MCF10A rereplic: 6.2%; SW480 rereplic: -4.0%; KB-3-1 cytotox: inactive

What do the screens show for `CC(C)C1Cc2nc(Cl)c(C#N)cc2CO1` (configuration not stated)?
KB-V1 MDR tox: inactive; KCNH2 WT inh: 1.5; KCNH2 3.1 block: -13.7; MCF10A rereplic: 7.0%; SW480 rereplic: 1.5%[9.22 µM]; KB-3-1 cytotox: inactive

What do the screens show for `COc1ccc2c(c1)O[C@@H](c1ccc3c(c1)OCO3)[C@H](OC(=O)Nc1cc(OC)c(OC)c(OC)c1)C2=O`?
MCF10A rereplic: 3.66µM*; SW480 rereplic: 16.4µM*

What do the screens show for `CS(=O)(=O)N(CC(=O)NCCc1ccccc1)c1cccc([N+](=O)[O-])c1`?
KB-V1 MDR tox: inactive; KCNH2 WT inh: 16.5; KCNH2 3.1 block: -7.0; MCF10A rereplic: 0.651µM*; SW480 rereplic: -33.9%; KB-3-1 cytotox: inactive

How did COc1ccc(/C=N/NC(=O)c2nnn(-c3nonc3N)c2CN(C)C2CCCCC2)cc1 do in these assays?
KB-V1 MDR tox: inactive; KCNH2 WT inh: 0.1; KCNH2 3.1 block: 2.6; MCF10A rereplic: 12.3%; SW480 rereplic: -1.5%; KB-3-1 cytotox: inactive

What do the screens show for `COc1ccc(C(=O)NC2CCCc3c2cnn3-c2cc(F)cc(F)c2)c(OC)c1OC` (configuration not stated)?
KB-V1 MDR tox: 18.4µM*; KCNH2 WT inh: -0.9; KCNH2 3.1 block: 2.6; MCF10A rereplic: inconclusive; SW480 rereplic: 1.3%; KB-3-1 cytotox: inconclusive

How did Cc1cccc(NC(=S)N(c2ccccc2)C(C)C)c1C do in these assays?
KB-V1 MDR tox: inactive; KCNH2 WT inh: 3.9; KCNH2 3.1 block: -6.3; MCF10A rereplic: 1.3%; SW480 rereplic: -2.8%; KB-3-1 cytotox: inactive

Results for COC(=O)c1c(-c2ccc(S(C)(=O)=O)cc2)sc2cc(OC)ccc12 ?
KB-V1 MDR tox: inconclusive; KCNH2 WT inh: -3.4; KCNH2 3.1 block: 18.2; MCF10A rereplic: 19.1%; SW480 rereplic: -0.6%; KB-3-1 cytotox: inactive

How did COC(=O)c1cccc(NC(=O)CCCOc2ccccc2)c1 do in these assays?
KB-V1 MDR tox: inactive; KCNH2 WT inh: 0.3; KCNH2 3.1 block: -2.4; MCF10A rereplic: 4.7%; SW480 rereplic: -1.5%; KB-3-1 cytotox: inactive

How did Cc1cc(C(=O)CSc2nnc(-c3ccc(Cl)cc3)n2CC2CCCO2)c(C)n1C (configuration not stated) do in these assays?
KB-V1 MDR tox: 6.51µM*; KCNH2 WT inh: -4.4; KCNH2 3.1 block: -12.7; MCF10A rereplic: 10.0%; SW480 rereplic: 1.7%; KB-3-1 cytotox: inactive

Results for CN(C)/N=C/c1cc([N+](=O)[O-])ccc1O ?
KB-V1 MDR tox: inactive; KCNH2 WT inh: 8.2; KCNH2 3.1 block: -18.6; MCF10A rereplic: 8.5%; SW480 rereplic: inconclusive; KB-3-1 cytotox: inactive

Results for COc1cccc(C2CC(c3ccc(Br)cc3)=NN2C(=O)c2ccncc2)c1OC (configuration not stated) ?
KB-V1 MDR tox: inconclusive; KCNH2 WT inh: 5.5; KCNH2 3.1 block: -9.7; MCF10A rereplic: inconclusive; SW480 rereplic: -40.0%; KB-3-1 cytotox: 18.4µM*

Results for CS(=O)(=O)Nc1ccc(S(=O)(=O)N2CCCC2)cc1 ?
KB-V1 MDR tox: inactive; KCNH2 WT inh: -0.3; KCNH2 3.1 block: 7.5; MCF10A rereplic: -1.5%; SW480 rereplic: -3.4%; KB-3-1 cytotox: inactive

What do the screens show for `Clc1ccc2nc[nH]c2c1`?
KB-V1 MDR tox: inactive; KB-3-1 cytotox: inactive

How did Cc1ccc2nc(N3CCN(C=O)CC3)nc(-c3ccccc3)c2c1 do in these assays?
KB-V1 MDR tox: inactive; KCNH2 WT inh: 8.4; KCNH2 3.1 block: -17.1; MCF10A rereplic: inconclusive; SW480 rereplic: 11.6%; KB-3-1 cytotox: inactive

How did Cc1nc([N+](=O)[O-])cn1CC(O)c1ccc2c(c1)OCO2 (configuration not stated) do in these assays?
KB-V1 MDR tox: inactive; KB-3-1 cytotox: inactive

How did CCOC(=O)C1=C(C)Nc2sc(C(=O)c3ccc(F)cc3)c(N)c2C1c1ccc(C(=O)OC)cc1 (configuration not stated) do in these assays?
KB-V1 MDR tox: inactive; KCNH2 WT inh: -2.9; KCNH2 3.1 block: -21.6; MCF10A rereplic: 2.59µM*; SW480 rereplic: 16.4µM*; KB-3-1 cytotox: inactive

Results for Cc1cc2c(cc(C(=O)OCC(=O)NCc3ccco3)n2C)s1 ?
KB-V1 MDR tox: 3.66µM*; KCNH2 WT inh: -2.4; KCNH2 3.1 block: 6.9; MCF10A rereplic: inconclusive; SW480 rereplic: 10.3µM*; KB-3-1 cytotox: 5.8µM*

What do the screens show for `CC(C)c1cc(N=NC(N)=O)cc(C(C)C)c1O`?
KB-V1 MDR tox: inactive; KCNH2 3.1 block: 5.0; MCF10A rereplic: 17.0%; SW480 rereplic: -33.6%; KB-3-1 cytotox: inactive

What do the screens show for `O=C(c1ccccc1)N1N=C(c2cccs2)CC1c1ccccc1O` (configuration not stated)?
KB-V1 MDR tox: inactive; KCNH2 WT inh: -3.9; KCNH2 3.1 block: 7.0; MCF10A rereplic: 17.1%; SW480 rereplic: -7.3%; KB-3-1 cytotox: inactive

Results for C#CCN(C[C@@H]1[C@@H](OC(=O)NCc2ccco2)[C@@H](OC(=O)NCc2ccco2)Cn2c(=O)ccc(=O)n21)S(=O)(=O)c1ccc(C)cc1 ?
KB-V1 MDR tox: inactive; KCNH2 WT inh: 1.2; KCNH2 3.1 block: -3.9; KB-3-1 cytotox: 16.4µM*

Results for CN(C)CCNC(=O)/C(=C/c1ccc(-c2cccc([N+](=O)[O-])c2)o1)NC(=O)c1ccccc1 ?
KB-V1 MDR tox: inconclusive; KCNH2 WT inh: -12.7; KCNH2 3.1 block: -5.9; MCF10A rereplic: 10.7%; SW480 rereplic: inconclusive; KB-3-1 cytotox: inactive

What do the screens show for `Cc1ccc(C(=O)/C=C/c2cn(CC(O)CN3CCOCC3)c3ccccc23)cc1` (configuration not stated)?
KB-V1 MDR tox: inactive; KCNH2 WT inh: -3.7; KCNH2 3.1 block: 2.7; MCF10A rereplic: 13µM*; SW480 rereplic: 20.6µM*; KB-3-1 cytotox: inconclusive

How did CC1CCN(C(=O)CSc2nc3ccccc3c(=O)n2Cc2ccc3c(c2)OCO3)CC1 do in these assays?
KB-V1 MDR tox: 4.61µM*; KCNH2 WT inh: -6.6; KCNH2 3.1 block: -19.3; MCF10A rereplic: inconclusive; SW480 rereplic: 19.1%; KB-3-1 cytotox: inconclusive
